Screening data (PubChem BioAssay)
A selection: hits, their analogues and other compounds. The true share with any hit is near 7.4%.
Rab9 promoter act: activates the Rab9 promoter | Huh7 Rab9 promoter-luciferase reporter, luminescence, 24 h | Potency, µM (titrated, usually from 9.22 µM), for inactives: at the top dose activation, negative = inhibition, most hits filed as activators | 320,000 compounds, 2.8% hits | AID 485297; note: % of control where 0% means no effect; nearly all actives have a fitted effect of over 60% in size
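Cells were plated at 1500 per well in reduced-serum medium with 10% FBS and left 2 h. Compound in DMSO was then added for 24 h at 37 °C. Reporter signal was read by luminescence after 10 min with luciferase detection reagent.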
NPC1 promoter act: activates the NPC1 promoter; AID 485313; 320,000 compounds, 2.4% hits; Huh7 NPC1 promoter luciferase reporter, 24 h; Potency, µM (highest dose often 9.22 µM), without a hit: top-dose activation, hits mostly activators; note: % of control where 0% means no effect; nearly all actives have a fitted effect of over 60% in size
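Readout is luciferase luminescence, reflecting NPC1 promoter activation in stably transfected Huh7 cells after 24 h compound exposure at 37 °C in reduced-serum medium with 10% FBS.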
FLuc modulator: counter-screen for miR-21 project: firefly luciferase inhibitors or activators. P08659. purified FLuc, Km substrates, luminescence inhibition. Potency, µM (highest dose often 57.5 µM), for inactives: at the top dose activity change, negative = inhibition, usual class: inhibitors. 360,000 compounds, 6.9% hits. AID 588342;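 note: plate controls were vehicle for no effect and reference inhibitor for full effect; nearly all actives have a fitted effect of over 55% in size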
Target sequence (P08659 whole entry, looked up): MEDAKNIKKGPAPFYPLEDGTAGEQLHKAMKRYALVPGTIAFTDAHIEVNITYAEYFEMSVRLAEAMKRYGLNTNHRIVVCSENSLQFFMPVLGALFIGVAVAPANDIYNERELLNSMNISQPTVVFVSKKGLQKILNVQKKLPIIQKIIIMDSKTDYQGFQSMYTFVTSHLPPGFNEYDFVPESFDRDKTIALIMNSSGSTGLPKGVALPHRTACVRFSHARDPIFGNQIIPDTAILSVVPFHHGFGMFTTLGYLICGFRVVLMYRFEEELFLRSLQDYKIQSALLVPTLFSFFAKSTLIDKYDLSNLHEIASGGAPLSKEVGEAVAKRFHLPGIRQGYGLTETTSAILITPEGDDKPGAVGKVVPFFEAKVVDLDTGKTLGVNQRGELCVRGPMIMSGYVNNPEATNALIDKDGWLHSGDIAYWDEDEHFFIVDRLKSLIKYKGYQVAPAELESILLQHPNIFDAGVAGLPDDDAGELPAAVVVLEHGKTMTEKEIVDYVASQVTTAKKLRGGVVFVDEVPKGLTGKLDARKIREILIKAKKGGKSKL
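Biochemical qHTS of compounds, final roughly 60 µM downward over six points, against 10 nM purified firefly luciferase using Km concentrations of substrates (10 uM D-luciferin, 10 uM ATP) in Tris acetate pH 7.5 buffer; luminescence output.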
ELG1 genotoxic: genotoxicity induction in ELG1-luciferase HEK293T cells | HEK293T ELG1-luciferase reporter, luminescence, 16 h | Potency, µM (series often up to 46 µM), inactives show at the top dose activity change, positive = activation, actives largely listed as activators | 330,000 compounds, 1.3% hits; note: % of control where 0% means no effect; nearly all actives have a fitted effect of over 60% in size
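ELG1-luciferase HEK293T cells, 2,000/well; compound pinned in; 16 hr, 37 °C, 5% CO2; ONE-Glo, 30 min RT; luminescence on CCD imager.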
SMN2 splice enh: enhancers of SMN2 splice variant expression | HEK293 SMN2-luciferase splicing reporter, luminescence, 30-36 h | Potency, µM (doses to about 46.1 µM), for the others: at the top dose activity change, positive = activation, hits mostly activators | 210,000 compounds, 2.8% hits; note: % of control where 0% means no effect; nearly all actives have a fitted effect of over 55% in size
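qHTS luciferase splicing reporter: luminescence rises when SMN2 exon 7 is included in transfected HEK293 cells. Compound exposure lasted 30-36 h at 37C, with 4.5 mM final sodium butyrate as control, followed by a ONE-Glo read.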
Starred values were filed as active, the others as inactive; [ ] = another dose, or the depositor's remark. Calls come from the whole dose curve; as a rule, active = well fitted curve in the direction sought with a large enough effect; inconclusive = small, poorly fitted or top-dose-only effect, or another doubt; inactive = no such curve, though single readings can be large; an effect the other way counts as inactive or inconclusive. Potency is the fitted concentration of half-maximal effect.

What do the screens show for `CC(C)(C)Nc1ncnc2sc(-c3ccccc3)cc12`?
Rab9 promoter act: -1%; NPC1 promoter act: -1%; FLuc modulator: inconclusive; ELG1 genotoxic: -4%

How did CN(C)c1ccc(/C=N/NC(=O)c2ccccn2)cc1 do in these assays?
Rab9 promoter act: 0.13µM*; NPC1 promoter act: 0.5µM*; FLuc modulator: 1.7µM*; ELG1 genotoxic: 1.2µM*

What do the screens show for `O=C(NC1CCCCCCC1)c1cccc(Cl)c1`?
Rab9 promoter act: inconclusive; NPC1 promoter act: inconclusive; FLuc modulator: 15µM*; ELG1 genotoxic: inconclusive

How did Cc1cc(C(=O)COC(=O)C2COc3ccccc3O2)c(C)n1CC1CCCO1 (stereo not given) do in these assays?
Rab9 promoter act: -8%; NPC1 promoter act: 1%; FLuc modulator: 4.8µM*; ELG1 genotoxic: -1%; SMN2 splice enh: -4%

How did CCCCc1ccc(NC(=S)Nc2ccc(Nc3ccc(OC)cc3)cc2)cc1 do in these assays?
Rab9 promoter act: -4%; NPC1 promoter act: 0%; FLuc modulator: 1%; ELG1 genotoxic: -6%; SMN2 splice enh: -31%

How did COCC(=O)N1CCC2(CC1)CCN(c1ccncc1)CC2 do in these assays?
SMN2 splice enh: -15%

How did CCN(C(=O)Cn1c(=O)n(Cc2ccc3c(c2)OCO3)c(=O)c2ccc(C(=O)NC3CCCCC3)cc21)c1cccc(C)c1 do in these assays?
FLuc modulator: -2%; SMN2 splice enh: -2%

How did COC(=O)CC1C(C)(C)C(O)C2CC3=C4C=C(OC)OC(c5ccoc5)[C@]4(C)CCC3[C@@]1(C)C2=O (stereo not given in full) do in these assays?
SMN2 splice enh: -9%

Results for C/C(=N\Nc1ccccc1C(=O)O)c1ccncc1 ?
Rab9 promoter act: 3.2µM*; NPC1 promoter act: 2.2µM*; FLuc modulator: 11µM*; ELG1 genotoxic: 3.3µM*

What do the screens show for `O=C(Nc1cccc(Cl)c1)c1ccccc1`?
Rab9 promoter act: inconclusive; NPC1 promoter act: inconclusive; FLuc modulator: 13µM*; ELG1 genotoxic: 16µM*

How did O=C(Cc1cccs1)N/N=C/c1ccccn1 do in these assays?
Rab9 promoter act: 17%; NPC1 promoter act: 0%; FLuc modulator: -13%; ELG1 genotoxic: 2%

How did FCCCOc1ccc(-c2nccc(-c3ccc(Br)cc3)n2)cc1 do in these assays?
Rab9 promoter act: -4%; NPC1 promoter act: -1%; FLuc modulator: -2%; ELG1 genotoxic: 0%; SMN2 splice enh: -12%

What do the screens show for `COC(=O)c1cc2occc2n1Cc1nc(-c2ccccc2)oc1C`?
FLuc modulator: -2%; SMN2 splice enh: 2%

Results for O=C(Oc1ccccc1)N1CCC[C@@]2(CCN(c3ccccc3)C2)C1 ?
SMN2 splice enh: -21%

How did C/C(=N\Nc1cccc2cccnc12)c1ccccn1 do in these assays?
Rab9 promoter act: 0.79µM*; NPC1 promoter act: 3.2µM*; FLuc modulator: 0.34µM*; ELG1 genotoxic: inconclusive; SMN2 splice enh: 2µM*

What do the screens show for `COc1ccc(-c2cc(C(=O)OCC(=O)NC(C)(C)C)c3ccccc3n2)cc1`?
Rab9 promoter act: 15%; NPC1 promoter act: 10%; FLuc modulator: 12µM*; ELG1 genotoxic: -4%; SMN2 splice enh: 6%

Results for CCOC(=O)C1CCCN(S(=O)(=O)c2ccc3[nH]c(=O)oc3c2)C1 (stereo not given) ?
FLuc modulator: inconclusive; SMN2 splice enh: -16%

How did O=C(O)/C=C/c1cccc(NC(=O)c2ccccc2)c1 do in these assays?
Rab9 promoter act: 14%; NPC1 promoter act: 1%; FLuc modulator: inconclusive; ELG1 genotoxic: 0%

Results for O=C(N/N=C/c1ccccn1)c1cc(-c2ccc(Br)cc2)nc2ccccc12 ?
Rab9 promoter act: -3%; NPC1 promoter act: -4%; FLuc modulator: 5.4µM*; ELG1 genotoxic: inconclusive

How did O=C(Nc1nc2c(Br)cc(Br)cc2c(=O)s1)c1ccco1 do in these assays?
Rab9 promoter act: -4%; NPC1 promoter act: -9%; FLuc modulator: -5%; ELG1 genotoxic: 2%

Results for CSc1ccccc1OCc1cc(C(=O)N2CCCC(C)C2)no1 (stereo not given) ?
Rab9 promoter act: 1.4µM*; NPC1 promoter act: 1.6µM*; FLuc modulator: 6.7µM*; ELG1 genotoxic: 5.2µM*

How did Cn1c(=O)c2c(nc(NCCNc3nc4c(c(=O)n(C)c(=O)n4C)n3C)n2C)n(C)c1=O do in these assays?
SMN2 splice enh: 4%[9.22 µM]

How did O=C(O)c1ccc2nc(-c3cc4cccc(O)c4oc3=O)[nH]c2c1 do in these assays?
Rab9 promoter act: 24%; NPC1 promoter act: 10%; FLuc modulator: 0.85µM*

What do the screens show for `C[C@@H]1C[C@](C)(C(=O)c2ccco2)C=C1c1ccco1`?
SMN2 splice enh: 2%

How did Cc1cccc(Cn2nc(C)n3c(cc4cc(C)ccc43)c2=O)c1 do in these assays?
FLuc modulator: 6%; SMN2 splice enh: 5%

How did CCOc1ccc(NC(=O)CSc2oc(-c3ccco3)nc2S(=O)(=O)c2ccccc2)cc1 do in these assays?
FLuc modulator: 6%; SMN2 splice enh: -8%

What do the screens show for `COc1ccc(NC(=O)CCCc2ccccc2)cc1OC`?
Rab9 promoter act: 4µM*; NPC1 promoter act: 3.5µM*; FLuc modulator: inconclusive; ELG1 genotoxic: 18µM*

How did Cc1ccc(C#N)c(SCc2nnc(-c3ccc(Cl)cc3)o2)n1 do in these assays?
Rab9 promoter act: 1%; NPC1 promoter act: -2%; FLuc modulator: 0.43µM*; ELG1 genotoxic: inconclusive; SMN2 splice enh: -82%

Results for COc1ccc(OC)c2sc(N3CCc4ccccc4C3)nc12 ?
Rab9 promoter act: 24%; NPC1 promoter act: -1%; FLuc modulator: 12µM*; ELG1 genotoxic: 7%; SMN2 splice enh: 3%

Results for C/C=C\C=C/C(=O)Nc1cccc(C2=NOC3(C2)C[C@H](C(N)=O)N(C(=O)CC)C3)c1 (stereo not given in full) ?
Rab9 promoter act: 3%; NPC1 promoter act: 1%; FLuc modulator: 19µM*; ELG1 genotoxic: 0%

Results for COc1ccc(C(=O)CSc2ccc(-c3ccccc3)nn2)cc1 ?
Rab9 promoter act: -5%; NPC1 promoter act: 0%; FLuc modulator: -16%; ELG1 genotoxic: -1%; SMN2 splice enh: 11%

Results for Cc1cccc2nc(-c3cccc(NS(=O)(=O)c4ccccc4)c3)cn12 ?
FLuc modulator: inconclusive; SMN2 splice enh: 1%

How did Cc1ccccc1NC1=CC(=O)CC(C)(C)C1 do in these assays?
Rab9 promoter act: 11%; NPC1 promoter act: -4%; FLuc modulator: -2%; ELG1 genotoxic: -2%; SMN2 splice enh: 0%

Results for c1ccc2c(-n3cccn3)cccc2c1 ?
Rab9 promoter act: 24%; NPC1 promoter act: inconclusive; FLuc modulator: 15µM*; ELG1 genotoxic: inconclusive; SMN2 splice enh: -4%
